# Source: the supplement of paper PMC10849652
# Of roughly 7,900 targets only a part is listed; those with a hit were picked by preference. About 0.6% of all pairs of compound and target were hits. Unmarked numbers belong to inactive results.
# Experiments:
# Assay in all cases: log2 fold change, soluble protein after heating vs DMSO (PISA); higher = thermal stabilisation; K562 cells, 10 uM, 30 min; active = over 0.2 and 3.5 SD of the protein, either way, in both replicates (recomputed)
# [1] = compound: CC1=C(C=C(C=C1)NC(=O)C2=CC(=CC=C2)C(C)(C)C#N)NC3=CC4=C(C=C3)N=CN(C4=O)C
# In short: (§1)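 Thermal stability values are relative to control samples and come from duplicates. They are expressed as log2 fold changes. For measurement, K562 cells (2×10^6 cells/mL) received 10 μM compound for 30 min, and aliquots were heated for 3 min over 48°C-58°C, pooled, and extracted at 4°C in PBS with 0.5% NP-40. Soluble protein, the supernatant after 21,000xg for 90 min, was quantified by TMTpro 16plex LC-MS/MS with equalised channel sums.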
# [2] = compound: CC1=C(C=C(C=C1)NC(=O)C2=CC(=CC=C2)N(C)C)NC(=O)C3=CC=C(C=C3)O
# In short: as §1
# [3] = compound: CC1=CC=C(C=C1)SC2=C3C=C(SC3=CN=C2)C(=O)N
# In short: as §1
# [4] = compound: CC1=NC(=CC=C1)C2=C(N=C(N2)C(C)(C)C)C3=CC4=NC=CN=C4C=C3
# In short: as §1
# Nexturastat A = compound: CCCCN(Cc1ccc(C(=O)NO)cc1)C(=O)Nc1ccccc1 [Nexturastat A]
# In short: as §1
# vemurafenib = compound: CCCS(=O)(=O)Nc1ccc(F)c(C(=O)c2c[nH]c3ncc(-c4ccc(Cl)cc4)cc23)c1F [vemurafenib]
# In short: as §1
# [5] = compound: CCCS(=O)(=O)Nc1ccc(F)c(C(=O)c2c[nH]c3ncc(Cl)cc23)c1F
# In short: as §1
# [6] = compound: CCCc1cc(C)[nH]c(=O)c1CNC(=O)c1cc(-c2ccnc(N3CCN(C)CC3)c2)cc2c1cnn2C(C)C
# In short: as §1
# givinostat = compound: CCN(CC)Cc1ccc2cc(COC(=O)Nc3ccc(C(=O)NO)cc3)ccc2c1 [givinostat]
# In short: as §1
# barasertib = compound: CCN(CCCOc1ccc2c(Nc3cc(CC(=O)Nc4cccc(F)c4)[nH]n3)ncnc2c1)CCOP(=O)(O)O [barasertib]
# In short: as §1
# [7] = compound: CC[C@@H]1C(=O)N(C)c2cnc(Nc3ccc(C(=O)NC4CCN(C)CC4)cc3OC)nc2N1C1CCCC1
# In short: as §1
# volasertib = compound: CC[C@@H]1C(=O)N(C)c2cnc(Nc3ccc(C(=O)N[C@H]4CC[C@H](N5CCN(CC6CC6)CC5)CC4)cc3OC)nc2N1C(C)C [volasertib]
# In short: as §1
# [8] = compound: CC[C@H](C)N1C=C(C2=C(C=C(C=C21)C3=CN=C(C=C3)N4CCNCC4)C(=O)NCC5=C(C=C(NC5=O)C)C)C
# In short: as §1
# epoxomicin = compound: CC[C@H](C)[C@@H](C(=O)N[C@@H]([C@@H](C)O)C(=O)N[C@@H](CC(C)C)C(=O)[C@]1(CO1)C)NC(=O)[C@H]([C@@H](C)CC)N(C)C(=O)C [epoxomicin]
# In short: as §1
# [9] = compound: CCn1c(C(=O)N(C2CC2)C2CC2)cc2c3c(ncn3C)c(Nc3cc(C)n(C)n3)nc21
# In short: as §1
# [10] = compound: CN(C)CC(=O)Nc1ccc2[nH]c(=O)c3ccccc3c2c1
# In short: as §1
# rosiglitazone = compound: CN(CCOC1=CC=C(C=C1)C[C@H]2C(=O)NC(=O)S2)C3=CC=CC=N3 (racemic) [rosiglitazone]
# In short: as §1
# [11] = compound: CN1C2=C(C3=C1C(=O)N(N=C3)CC4=CC(=CC=C4)N)SC(=C2)S(=O)C
# In short: as §1
# [12] = compound: CCn1cc(-c2ccnc3[nH]c(-c4cccc(CN(C)C)c4)cc23)c(-c2ccc(NC(=O)N(C)C)cc2)n1
# In short: as §1
# [13] = compound: CN1CCC(CNc2ccc3ncc(-c4cccc(OC(F)(F)F)c4)n3n2)CC1
# In short: as §1
# Chain of UniProt P53350 (P53350 whole entry, looked up): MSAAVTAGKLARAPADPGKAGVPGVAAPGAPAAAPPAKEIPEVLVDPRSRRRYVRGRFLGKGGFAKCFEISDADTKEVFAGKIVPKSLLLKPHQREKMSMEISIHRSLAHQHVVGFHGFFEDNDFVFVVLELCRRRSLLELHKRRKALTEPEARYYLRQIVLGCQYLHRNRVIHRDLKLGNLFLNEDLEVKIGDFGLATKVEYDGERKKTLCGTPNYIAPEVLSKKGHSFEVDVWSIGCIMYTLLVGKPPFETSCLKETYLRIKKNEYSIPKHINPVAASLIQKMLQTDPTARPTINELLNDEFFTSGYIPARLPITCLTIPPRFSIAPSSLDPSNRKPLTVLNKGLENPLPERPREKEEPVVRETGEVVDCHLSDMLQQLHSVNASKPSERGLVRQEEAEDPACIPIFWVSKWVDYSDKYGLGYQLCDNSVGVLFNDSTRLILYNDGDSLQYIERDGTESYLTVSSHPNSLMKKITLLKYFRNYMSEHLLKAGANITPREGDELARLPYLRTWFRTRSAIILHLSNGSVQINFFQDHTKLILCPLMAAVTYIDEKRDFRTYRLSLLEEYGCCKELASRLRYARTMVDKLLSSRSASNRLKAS
# Chain of UniProt P53801 (P53801 whole entry, looked up): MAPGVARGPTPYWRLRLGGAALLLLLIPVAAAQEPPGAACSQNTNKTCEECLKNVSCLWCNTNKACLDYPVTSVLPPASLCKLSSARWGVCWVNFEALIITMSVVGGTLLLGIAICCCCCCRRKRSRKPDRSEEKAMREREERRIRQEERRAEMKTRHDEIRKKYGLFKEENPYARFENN
# Chain of UniProt Q12974 (Q12974 whole entry, looked up): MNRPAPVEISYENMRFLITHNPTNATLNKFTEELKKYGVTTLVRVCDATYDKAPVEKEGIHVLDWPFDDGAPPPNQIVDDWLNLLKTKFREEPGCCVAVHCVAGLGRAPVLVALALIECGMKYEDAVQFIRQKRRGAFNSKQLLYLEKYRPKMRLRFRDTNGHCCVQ
# Chain of UniProt Q7Z3K3 (Q7Z3K3 whole entry, looked up): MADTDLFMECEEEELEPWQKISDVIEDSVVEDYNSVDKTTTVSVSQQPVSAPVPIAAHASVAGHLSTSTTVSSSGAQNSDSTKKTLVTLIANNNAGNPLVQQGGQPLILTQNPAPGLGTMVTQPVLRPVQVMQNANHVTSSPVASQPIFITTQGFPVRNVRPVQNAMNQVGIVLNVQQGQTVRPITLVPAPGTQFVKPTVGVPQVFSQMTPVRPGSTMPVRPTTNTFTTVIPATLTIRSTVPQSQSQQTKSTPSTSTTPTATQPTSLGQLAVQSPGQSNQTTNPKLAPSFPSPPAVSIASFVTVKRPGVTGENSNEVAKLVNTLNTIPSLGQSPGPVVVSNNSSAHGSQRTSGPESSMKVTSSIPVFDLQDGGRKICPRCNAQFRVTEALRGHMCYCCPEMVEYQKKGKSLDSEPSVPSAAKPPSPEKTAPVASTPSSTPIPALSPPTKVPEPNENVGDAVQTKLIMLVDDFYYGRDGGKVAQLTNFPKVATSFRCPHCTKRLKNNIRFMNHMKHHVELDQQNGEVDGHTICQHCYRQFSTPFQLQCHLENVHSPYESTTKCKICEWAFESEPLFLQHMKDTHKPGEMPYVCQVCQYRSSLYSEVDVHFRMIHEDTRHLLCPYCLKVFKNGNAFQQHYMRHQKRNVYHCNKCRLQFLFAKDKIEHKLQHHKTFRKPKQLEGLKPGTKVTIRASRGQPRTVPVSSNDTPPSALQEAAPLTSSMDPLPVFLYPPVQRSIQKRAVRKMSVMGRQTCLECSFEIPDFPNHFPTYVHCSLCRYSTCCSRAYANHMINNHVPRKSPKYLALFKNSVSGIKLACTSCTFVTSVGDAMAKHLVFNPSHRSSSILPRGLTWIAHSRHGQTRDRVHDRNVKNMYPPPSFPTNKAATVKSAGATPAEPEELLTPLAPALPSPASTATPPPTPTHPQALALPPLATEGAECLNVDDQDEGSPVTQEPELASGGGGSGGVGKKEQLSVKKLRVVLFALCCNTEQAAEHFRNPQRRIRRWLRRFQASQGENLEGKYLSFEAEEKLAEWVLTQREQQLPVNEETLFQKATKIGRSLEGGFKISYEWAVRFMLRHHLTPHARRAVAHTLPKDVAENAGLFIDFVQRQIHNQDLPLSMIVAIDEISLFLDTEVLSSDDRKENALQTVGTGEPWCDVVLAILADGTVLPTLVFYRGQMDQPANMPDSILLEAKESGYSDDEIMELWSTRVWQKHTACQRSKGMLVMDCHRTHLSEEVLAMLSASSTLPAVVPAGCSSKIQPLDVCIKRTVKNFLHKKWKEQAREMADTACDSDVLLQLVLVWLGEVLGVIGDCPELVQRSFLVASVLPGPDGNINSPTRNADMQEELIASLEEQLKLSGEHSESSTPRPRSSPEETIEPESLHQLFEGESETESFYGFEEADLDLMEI
# Chain of UniProt P05423 (P05423 whole entry, looked up): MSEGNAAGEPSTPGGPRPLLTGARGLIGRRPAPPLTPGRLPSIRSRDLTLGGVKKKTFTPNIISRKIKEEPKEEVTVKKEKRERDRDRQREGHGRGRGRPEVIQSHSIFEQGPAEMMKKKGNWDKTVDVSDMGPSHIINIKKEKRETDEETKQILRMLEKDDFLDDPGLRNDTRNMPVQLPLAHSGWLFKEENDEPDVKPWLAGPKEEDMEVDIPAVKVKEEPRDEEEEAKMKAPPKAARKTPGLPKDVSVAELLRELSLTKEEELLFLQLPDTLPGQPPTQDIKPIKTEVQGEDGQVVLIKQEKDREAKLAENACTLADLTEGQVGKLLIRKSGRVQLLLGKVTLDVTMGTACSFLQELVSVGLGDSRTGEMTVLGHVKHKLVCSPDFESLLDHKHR
# Chain of UniProt Q16513 (Q16513 whole entry, looked up): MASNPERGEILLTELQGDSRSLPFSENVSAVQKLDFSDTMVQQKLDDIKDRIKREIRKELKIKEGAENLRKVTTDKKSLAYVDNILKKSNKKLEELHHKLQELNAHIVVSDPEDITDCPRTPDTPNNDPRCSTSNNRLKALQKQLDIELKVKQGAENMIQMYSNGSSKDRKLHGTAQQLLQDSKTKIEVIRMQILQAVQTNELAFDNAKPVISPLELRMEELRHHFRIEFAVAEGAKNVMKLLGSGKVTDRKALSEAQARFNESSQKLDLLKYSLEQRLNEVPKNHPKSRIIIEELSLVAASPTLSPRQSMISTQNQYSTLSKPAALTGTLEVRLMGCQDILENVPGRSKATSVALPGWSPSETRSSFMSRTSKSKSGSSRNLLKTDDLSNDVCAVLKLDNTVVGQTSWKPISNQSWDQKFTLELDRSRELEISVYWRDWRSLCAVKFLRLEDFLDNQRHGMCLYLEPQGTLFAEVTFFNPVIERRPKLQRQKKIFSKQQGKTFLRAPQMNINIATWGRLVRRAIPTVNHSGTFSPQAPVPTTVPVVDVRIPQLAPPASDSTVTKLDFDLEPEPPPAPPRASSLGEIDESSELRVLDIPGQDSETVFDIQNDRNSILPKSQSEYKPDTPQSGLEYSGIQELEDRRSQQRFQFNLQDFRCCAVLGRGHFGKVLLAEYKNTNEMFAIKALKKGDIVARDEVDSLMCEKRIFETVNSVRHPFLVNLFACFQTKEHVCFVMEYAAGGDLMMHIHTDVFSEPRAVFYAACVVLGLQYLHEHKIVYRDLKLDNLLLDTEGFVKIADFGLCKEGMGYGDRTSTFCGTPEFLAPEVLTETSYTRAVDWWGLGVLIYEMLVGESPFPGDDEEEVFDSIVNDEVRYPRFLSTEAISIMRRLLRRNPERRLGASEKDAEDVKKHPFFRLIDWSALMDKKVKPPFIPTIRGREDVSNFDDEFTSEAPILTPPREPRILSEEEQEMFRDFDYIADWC
# Chain of UniProt P09874 (P09874 whole entry, looked up): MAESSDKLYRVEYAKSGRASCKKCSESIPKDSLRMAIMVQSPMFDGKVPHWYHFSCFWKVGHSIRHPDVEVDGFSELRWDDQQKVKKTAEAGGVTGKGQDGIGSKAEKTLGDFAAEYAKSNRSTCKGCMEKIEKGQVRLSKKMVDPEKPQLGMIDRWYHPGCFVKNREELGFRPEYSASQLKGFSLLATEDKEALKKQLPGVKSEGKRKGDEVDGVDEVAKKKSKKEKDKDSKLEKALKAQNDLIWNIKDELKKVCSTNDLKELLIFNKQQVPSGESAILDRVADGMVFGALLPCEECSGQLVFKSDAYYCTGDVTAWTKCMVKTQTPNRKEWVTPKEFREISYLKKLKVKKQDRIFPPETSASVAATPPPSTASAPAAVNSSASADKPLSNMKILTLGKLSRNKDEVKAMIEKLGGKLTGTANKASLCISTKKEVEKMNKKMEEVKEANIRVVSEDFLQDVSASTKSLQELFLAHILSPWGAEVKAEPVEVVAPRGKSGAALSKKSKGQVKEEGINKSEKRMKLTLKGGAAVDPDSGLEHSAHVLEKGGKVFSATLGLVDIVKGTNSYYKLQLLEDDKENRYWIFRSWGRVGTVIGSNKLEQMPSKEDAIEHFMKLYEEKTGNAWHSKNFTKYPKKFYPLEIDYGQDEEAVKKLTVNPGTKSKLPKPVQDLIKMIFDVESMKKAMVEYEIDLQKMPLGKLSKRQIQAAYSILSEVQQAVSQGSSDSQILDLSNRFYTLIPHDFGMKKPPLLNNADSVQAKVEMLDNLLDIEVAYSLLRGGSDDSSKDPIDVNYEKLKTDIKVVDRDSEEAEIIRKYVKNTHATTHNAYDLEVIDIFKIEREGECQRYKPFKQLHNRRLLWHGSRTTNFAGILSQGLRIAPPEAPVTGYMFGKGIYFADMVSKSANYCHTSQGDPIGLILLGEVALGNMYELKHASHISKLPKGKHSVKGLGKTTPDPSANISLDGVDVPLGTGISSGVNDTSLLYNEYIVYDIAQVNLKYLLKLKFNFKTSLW
Target,log2 fold change [1],log2 fold change [2],log2 fold change [3],log2 fold change [4],log2 fold change (Nexturastat A),log2 fold change (vemurafenib),log2 fold change [5],log2 fold change [6],log2 fold change (givinostat),log2 fold change (barasertib),log2 fold change [7],log2 fold change (volasertib),log2 fold change [8],log2 fold change (epoxomicin),log2 fold change [9],log2 fold change [10],log2 fold change (rosiglitazone),log2 fold change [11],log2 fold change [12],log2 fold change [13]
QRICH1 (UniProt Q2TAL8),0.064,-0.021,0.06,0.192,0.158,0.173,0.122,-0.215,0.07,0.214,-0.464 (active),-0.39,0.07,0.027,-0.163,0.258,-0.017,0,–,–
PRG4 (UniProt Q92954),-0.099,0.034,–,0.106,-0.007,0.008,–,-0.069,0.102,-0.023,0.073,–,-0.18,-0.294,0.053,-0.239,0.085,0.015,0.075,-0.228
POGZ (UniProt Q7Z3K3),0.037,-0.025,0.028,0.008,-0.127,0.122,-0.024,–,-0.142,–,-0.077,-0.293,–,0.08,-0.088,0.07,–,0.006,-0.192,0.063
PI4K2B (UniProt Q8TCG2),-0.082,-0.002,–,-0.013,–,0.059,–,0.144,0.019,0.146,-0.147,–,-0.039,–,-0.057,-0.024,0.004,0.079,0.045,-0.1
POLB (UniProt P06746),0.086,-0.211,0.009,–,0.189,–,0.178,–,-0.026,–,-0.127,-0.073,0.077,0.043,-0.078,–,–,0.016,0.111,-0.156
PAK4 (UniProt O96013),-0.154,0.06,-0.017,-0.017,-0.027,-0.035,-0.026,-0.141,-0.01,0.027,-0.026,-0.088,-0.026,-0.017,0.009,-0.012,0.062,0.049,-0.059,-0.083
PTTG1IP (UniProt P53801),0.122,–,-0.107,-0.062,-0.024,-0.059,0.02,0.008,-0.124,-0.025,-0.223,-0.05,-0.154,-0.017,-0.176,-0.041,0.011,0.009,-0.01,-0.771 (active)
PTK2B (UniProt Q14289),-0.09,0,0.06,-0.008,0.217,-0.129,0,0.06,0.421,0.031,–,-1.28 (active),-0.244,-0.012,-0.198,0.017,0.165,0.082,-0.141,-0.051
PARP1 (UniProt P09874),0.116,-0.149,0.071,0.107,-0.13,0.112,0.145,0.555 (active),0.045,0.122,-0.233,-0.57 (active),0.162,0.1,-0.088,–,0.086,0.027,0.302,-0.146
PKN2 (UniProt Q16513),0.104,-0.005,0.018,-0.012,0.042,0.05,0.086,0.032,0.034,0.106,–,-0.135,0.159,-0.027,-0.197,0.009,0.026,0.027,-0.046,-0.288 (active)
POLR3D (UniProt P05423),-0.078,0.014,-0.01,-0.023,0.153,0.03,0.055,0.104,0.065,0.098,–,-0.394 (active),0.107,-0.066,-0.06,0.018,-0.005,0.61,0.032,-0.035
POLR2C (UniProt P19387),-0.097,-0.058,0.038,-0.011,0.126,0.021,0.066,-0.005,0.042,0.022,0.059,-0.187,0.017,0.075,-0.035,0.006,0.042,-0.04,–,–
PPP1R12C (UniProt Q9BZL4),-0.048,0.027,0.124,–,0.154,-0.023,0.265,0.04,0.089,0.112,0.029,-0.027,0.204,-0.102,-0.094,-0.03,-0.031,0.013,-0.116,0.029
PLK1 (UniProt P53350),0.003,-0.052,-0.03,-0.012,0.003,0.018,0.029,0.042,-0.314 (active),0.015,–,-2.06 (active),0.049,0.044,-0.023,-0.016,0.016,-0.029,0.033,-0.068
PTP4A2 (UniProt Q12974),0.026,-0.045,0.012,0.076,-0.069,-0.002,-0.129,0.02,-0.022,-0.006,0.039,0.083,0.077,0.153,0.027,-0.026,-0.124,-0.003,–,–
